The compounds below were run on TDF (assay: H1.0 immunofluorescence intensity relative to DMSO (% of DMSO); higher = stronger H1.0 induction, active = 120 or more). Conditions: concentration: 10 µM; 24 h.
Outline: (§1)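 Using 384-well plates with 800 cells per well in RPMI plus 10% FBS, HCC1569 and TDF cells were exposed to compounds at 10 µM, in triplicate, for 24 h at 37 °C. Imaging of six fields per well at ×10 followed H1.0 and DAPI staining. The reported quantity, H1.0 nuclear intensity or cell number, is a median of replicates given as percent of the plate control, and HCC1569 values were smoothed for positional effects.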
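Also: TDF is a line of transformed human dermal fibroblasts of mesenchymal origin.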

H1.0 immunofluorescence intensity, inactive:
CC1C(NC(=O)C(=NOC(C)(C)C(=O)O)c2csc(N)n2)C(=O)N1S(=O)(=O)O (stereo not given) [Aztreonam] 93.1
CCCCS(=N)(=O)CCC(N)C(=O)O (stereo not given) [Buthionine sulfoximine] 89.1
O=C(O)c1ccccc1C(=O)Nc1ccc(-c2ccccc2)cc1 [2-[([1,1'-biphenyl]-4-ylamino)carbonyl]benzoic acid] 98.7
CON=C(C(=O)NC1C(=O)N2C(C(=O)[O-])=C(C[N+]3(C)CCCC3)CSC12)c1csc(N)n1 (stereo not given) [Cefepime] 91.1
CCCCCCCCC(=O)NCc1cc(OC)c(O)cc1I [N-(4-hydroxy-2-iodo-5-methoxybenzyl)nonanamide] 93.2
NNC(=O)c1ccncc1 [Isoniazid] 89.6
COc1cc(Br)c(Nc2nc(-c3c(C)nc4ncccn34)cs2)c(Br)c1 108
C=C1CCC2OC2(C)CCC2C1CC2(C)C (stereo not given) [Caryophylline] 105
COc1ccc(-c2cnc3c(-c4ccsc4)cnn3c2)cc1 [VEGF Receptor 2 Kinase Inhibitor IV] 89
NC(=O)Nc1sc(-c2ccc(F)cc2)cc1C(N)=O [IKK-2 Inhibitor IV] 95.8

These compounds were tested on HCC1569 (assay: H1.0 immunofluorescence intensity relative to DMSO (% of DMSO); higher = stronger H1.0 induction, active = 140 or more). Conditions: concentration: 10 µM; 24 h.
Outline: as §1

H1.0 immunofluorescence intensity, inactive:
CCCCCC(O)C=CC1C=CC(=O)C1CC=CCCCC(=O)O (stereo not given) [Prostaglandin A2] 104
COC(=O)c1ccc2c(c1)NC(=O)C2=C(Nc1ccc(N(C)C(=O)CN2CCN(C)CC2)cc1)c1ccccc1 [Vargatef] 113
C1COC(NC(C2CC2)C2CC2)=N1 [Rilmenidine hemifumarate] 107
CN1c2cc3c(cc2N=C(c2ccc(C(=O)O)cc2)c2ccccc21)C(C)(C)CCC3(C)C 112
CC1CCCC(C)N1NC(=O)c1ccc(Cl)c(S(N)(=O)=O)c1 (stereo not given) [Clopamide] 104
CCCCC(=O)N(Cc1ccc(-c2ccccc2-c2nn[nH]n2)cc1)[C@H](C(=O)O)C(C)C 100
CC(C)=CCC[C@@H](C)[C@H]1CC[C@H]2[C@@H]3CC=C4C[C@@H](O)CC[C@]4(C)[C@H]3CC[C@]12C [(3beta)-cholesta-5,24-dien-3-ol] 101
CCCCCCCCCCCC=CCCCCC(=O)O [6(E)-Octadecenoic acid] 89.5
CN(c1ccccc1CNc1nc(Nc2ccc3c(c2)CC(=O)N3)ncc1C(F)(F)F)S(C)(=O)=O 126
CC12CCC3c4ccc(O)cc4CCC3C1CC(O)C2O (stereo not given) [Estriol] 113
CCCCCCCCC=CCC=CCC=CCCCC(=O)O [5(Z), 8(Z), 11(Z)-Eicosatrienoic Acid] 97.8
COc1ccc2[nH]c(S(=O)Cc3ncc(C)c(OC)c3C)nc2n1 (stereo not given) [Tenatoprazole] 100
COc1ccc(CNC(=O)c2sc3nc(C)cc(C)c3c2N)cc1 101
CCC1(O)CC2CN(CCc3c([nH]c4ccccc34)C(C(=O)OC)(c3cc4c(cc3OC)N(C)C3C(O)(C(=O)OC)C(OC(C)=O)C5(CC)C=CCN6CCC43C65)C2)C1.O=S(=O)(O)O (stereo not given) [Vinblastine sulfate salt] 132
COc1cc2nccc(Oc3ccc(NC(=O)Nc4cc(C)on4)c(Cl)c3)c2cc1OC.O [VEGFR Tyrosine Kinase Inhibitor IV] 121
CCCCN(CCCC)CC(O)c1cc(Cl)cc2c1-c1ccc(Cl)cc1/C2=C/c1ccc(Cl)cc1 (stereo not given) 104
CON=C(C(=O)NC1C(=O)N2C(C(=O)[O-])=C(COC(C)=O)CSC12)c1csc(N)n1.[Na+] (stereo not given) [Cefotaxime sodium] 87
Cc1cnc(C(=O)NCCc2ccc(S(=O)(=O)NC(=O)NC3CCCCC3)cc2)cn1 [Glipizide] 103
COc1cc2c(cc1OC)C1C(=O)c3ccc4c(c3OC1CO2)C=CC(C)(C)O4 (stereo not given) [Degeulin] 121
Cc1cccc(-c2[nH]ncc2-c2ccc3ncccc3n2)n1 92.8
O=C1OC(C(O)CO)C(O)=C1O (stereo not given) [Ascorbic acid] 95.2
N=S(=O)([O-])Cc1noc2ccccc12.[Na+] [Zonisamide sodium] 98.6
O=C(O)CC/C=C\C[C@H]1CO[C@@H](c2ccccc2Cl)O[C@H]1c1ccccc1O 108
Cl.NCC1OC(C23CC4CC(CC(C4)C2)C3)Cc2c1ccc(O)c2O (stereo not given) 129
CC(OC1OCCN(Cc2nc(=O)[nH][nH]2)C1c1ccc(F)cc1)c1cc(C(F)(F)F)cc(C(F)(F)F)c1 (stereo not given) [Aprepitant] 107
COc1cc2ncnc(Nc3ccc(F)c(Cl)c3)c2cc1OCCCN1CCOCC1 [Gefitinib] 123
NC(CO)(CO)CO.O=C(c1ccccc1)c1ccc2n1CCC2C(=O)O (stereo not given) [Ketorolac tris salt] 94.1
CSc1nc(N)c2ncn(C3OC(COP(=O)([O-])OP(=O)([O-])[O-])C(O)C3O)c2n1.[Na+].[Na+].[Na+] (stereo not given) [2-Methylthioadenosine diphosphate trisodium] 89.7
COC(=O)c1ccc2c(c1)nc(NC(=O)c1ccccc1)n2CCCc1ccccc1 88.3
CC1C(NC(=O)C(=NOC(C)(C)C(=O)O)c2csc(N)n2)C(=O)N1S(=O)(=O)O (stereo not given) [Aztreonam] 103
CCCCS(=N)(=O)CCC(N)C(=O)O (stereo not given) [Buthionine sulfoximine] 92.6
O=C(O)c1ccccc1C(=O)Nc1ccc(-c2ccccc2)cc1 [2-[([1,1'-biphenyl]-4-ylamino)carbonyl]benzoic acid] 95.6
CON=C(C(=O)NC1C(=O)N2C(C(=O)[O-])=C(C[N+]3(C)CCCC3)CSC12)c1csc(N)n1 (stereo not given) [Cefepime] 110
CCCCCCCCC(=O)NCc1cc(OC)c(O)cc1I [N-(4-hydroxy-2-iodo-5-methoxybenzyl)nonanamide] 116
NNC(=O)c1ccncc1 [Isoniazid] 110
C=C1CCC2OC2(C)CCC2C1CC2(C)C (stereo not given) [Caryophylline] 91.3
COc1ccc(-c2cnc3c(-c4ccsc4)cnn3c2)cc1 [VEGF Receptor 2 Kinase Inhibitor IV] 109

H1.0 immunofluorescence intensity, active:
Cn1c(=O)c(-c2c(Cl)cccc2Cl)cc2cnc(Nc3cccc(C(=O)O)c3)nc21 156
COc1cc(Br)c(Nc2nc(-c3c(C)nc4ncccn34)cs2)c(Br)c1 199
NC(=O)Nc1sc(-c2ccc(F)cc2)cc1C(N)=O [IKK-2 Inhibitor IV] 186

Source: the supplement of paper PMC7156485
